Source: PubChem BioAssay (NCATS)
“And” between values parts separate entries of the source, which are not always exact repeats. Equal entries are not always repeated. Inconclusive results are not listed. The source holds several records for some structures; these can differ, active in one and inactive in another. The source made the active and inactive calls. Unless noted, no rule for the calls is given here.

Experiments:
[1] = qHTS profiling of the MIPE4 collection as inhibitors of Plasmodium falciparum (DD2) proliferation (AID 743345); conditions: P. falciparum Dd2 in erythrocytes, SYBR Green DNA, 72 h; at 28.5 µM (top of the series) unless noted
In short: (§1)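 Parasite DNA was quantified by SYBR Green I fluorescence (ex 485, em 535 nm) after overnight lysis in saponin/Triton buffer at room temperature. Cultures at 0.3% parasitemia and 2.5% hematocrit were first exposed to compound for 72 h at 37 C; signals were normalised to artemisinin (0.29 uM) and vehicle wells.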

[2] = qHTS profiling of the MIPE4 collection as inhibitors of Plasmodium falciparum (DD2) proliferation (Rep 2) (AID 743346); conditions: P. falciparum Dd2 in erythrocytes, SYBR Green DNA, 72 h; at 28.5 µM (top of the series) unless noted
In short: as §1

[3] = qHTS profiling of the MIPE4 collection as inhibitors of Plasmodium falciparum (HB3) proliferation (AID 743347);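 also: plate controls were DMSO vehicle wells for no effect and artemisinin wells for full effect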; conditions: P. falciparum HB3 in erythrocytes, SYBR Green DNA, 72 h; at 28.5 µM (top of the series) unless noted
In short: as §1

[4] = High-throughput drug toxicity screening in the BPDCN cell line Gen2.2 (AID 1224824); conditions: Gen2.2 BPDCN cells; at 45.8 µM (top of the series) unless noted;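 also: cells exposed to compounds for 48 h before reading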
In short: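 Readout is ATP luminescence from Gen2.2 cells after two days of drug exposure in serum-containing medium at 37 °C. Values express percent activity, with vehicle defining full signal and 9.2 uM bortezomib defining zero.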

[5] = High-throughput drug toxicity screening in the BPDCN cell line Cal-1 (AID 1224825); conditions: Cal-1 BPDCN cell viability, qHTS; at 45.8 µM (top of the series) unless noted
In short: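 CellTiter-Glo luminescence after 48 h compound exposure; percent activity scaled with DMSO as 100% and bortezomib (9.2 uM final) as 0%. Cal-1 cells seeded at 500/well in RPMI, 10% FBS, no phenol red.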

[6] = qHTS assay for measurement of the activity of small molecule inhibitors on Zika virus induced Caspase-3 activity in human iPSC derived neural progenitor cells (hNPCs) (AID 1224857; active = well fitted inhibition curve with a large enough effect; also: nearly all actives have a fitted effect of over 65% in size; also: potency is read from the fitted curve at half-maximal effect)
In short: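 Percent inhibition of virus-induced caspase-3/7 luminescence (Caspase-Glo), scaled between uninfected cells and Zika-infected cells. hNPCs received compound 1 hr before ZIKV at 2 FFU/cell, with 6 hours infection at 37 C.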

[7] = qHTS assay for measurement of the activity of small molecule inhibitors on Zika virus induced Caspase-3 activity in human astrocytoma cells (AID 1224859; active = well fitted inhibition curve with a large enough effect; also: potency is read from the fitted curve at half-maximal effect)
In short: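 Luminescent caspase-3/7 read-out (30 min reagent, room temperature) in human SNB-19 cells infected 6 h with ZIKV (2 FFU/cell) after 1 h compound pre-incubation; Data were normalised to uninfected and infected wells.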

[8] = qHTS Screen of the MIPE 4.0 Collection Against Ewings Sarcoma (RDES) (AID 1259252; active = well fitted inhibition curve with a large enough effect; also: nearly all actives have a fitted effect of over 35% in size; also: potency is read from the fitted curve at half-maximal effect)
In short: (§2)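 Dose series incubated 48 h with cells in RPMI plus 5% FBS, glutamine and penicillin/streptomycin; cell viability then quantified via CellTiter-Glo.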

[9] = qHTS Screen of the MIPE 4.0 Collection Against Ewings Sarcoma (TC71) (AID 1259253; active = well fitted inhibition curve with a large enough effect; also: nearly all actives have a fitted effect of over 40% in size; also: potency is read from the fitted curve at half-maximal effect)
In short: as §2

[10] = qHTS Screen of the MIPE 4.0 Collection Against Ewings Sarcoma (EW8) (AID 1259255; active = well fitted inhibition curve with a large enough effect;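 also: 100% = DMSO-treated cells and 0% = medium-only wells without cells; nearly all actives have a fitted effect of over 35% in size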)
In short: as §2

SMILES	parasite growth remaining, % of DMSO control (lower = more inhibition) [1]	parasite growth, % of control (lower = inhibition) [2]	growth, % of control [3]	cell viability, % of control (lower = more cytotoxic) [4]	viability (% of control) [5]	Potency [6]	Potency [7]	Potency [8]	Potency [9]	Potency [10]
Cc1cccc(CN2CCN(C(c3ccccc3)c3ccc(Cl)cc3)CC2)c1 (stereo not given)	7.56%	22.6%	9.08%	156%	94%	inactive	inactive	20.9 µM (active)	–	–
CCN(CC)CCOc1ccc(Cc2ccccc2)cc1	74.1%	–	84.7%	158%	100%	inactive	inactive	18.7 µM (active)	–	–
O=C(O)CCNC(=O)c1ccc(N=Nc2ccc(O)c(C(=O)O)c2)cc1	108%	–	73.4%	171%	130%	inactive	inactive	9.35 µM (active)	9.35 µM (active)	–
CCC[C@@H]1C[C@@H](C(=O)N[C@@H]([C@H]2O[C@H](SC)[C@H](O)[C@@H](O)[C@H]2O)[C@@H](C)O)N(C)C1	50.3%	67.1%	66.3%	191%	114%	inactive	inactive	inactive	–	inactive
Cc1c(C(=O)NN2CCCCC2)nn(-c2ccc(Cl)cc2Cl)c1-c1ccc(Cl)cc1	8.4%	–	8.97%	24.4%	13.1%	inactive	inactive	–	23.5 µM (active)	–
CC[C@]1(O)C[C@H]2CN(CCc3c([nH]c4ccccc34)[C@@](C(=O)OC)(c3cc4c(cc3OC)N(C=O)[C@H]3[C@@](O)(C(=O)OC)[C@H](OC(C)=O)[C@]5(CC)C=CCN6CC[C@]43[C@@H]65)C2)C1	18%	–	5.89%	10.7%	10.9%	inactive	inactive	–	0.0033 µM (active)	–
COc1c2occc2cc2ccc(=O)oc12	–	–	–	109%	93.5%	inactive	inactive	inactive	–	inactive
Clc1ccc(C(Cn2ccnc2)OCc2c(Cl)cccc2Cl)c(Cl)c1 (stereo not given)	9.61%	14.8%	7.46%	327%	63.4%	inactive	inactive	–	–	–
COc1cc2nc(N3CCN(C(=O)C4CCCO4)CC3)nc(N)c2cc1OC (stereo not given)	76.4%	–	11.3%	151%	88.2%	inactive and 13.2 µM (active)	14.8 µM (active)	inactive	–	inactive
Oc1ccc(-c2nc(-c3ccc(F)cc3)c(-c3ccncc3)[nH]2)cc1	79.6%	35.5%	24.5%	136%	54.8%	inactive	inactive	–	–	–
c1ccc2[nH]c(-c3cscn3)nc2c1	87.1%	–	9.5%	245%	102%	16.6 µM (active)	16.6 µM (active)	inactive	inactive	–
Cc1ccc(Nc2nccc(N(C)c3ccc4c(C)n(C)nc4c3)n2)cc1S(N)(=O)=O	–	–	–	355%	62.5%	inactive	inactive	11.8 µM (active)	–	inactive
Nc1cc(C(Cl)=C(Cl)Cl)c(S(N)(=O)=O)cc1S(N)(=O)=O	102%	–	98.3%	360%	106%	inactive	inactive	–	–	–
CCN(CCO)CCCC(C)Nc1ccnc2cc(Cl)ccc12 (stereo not given)	16.9%	–	49.8%	86.1%	8.28%	inactive	inactive	–	–	–
Cc1ccc(C)c(OCCCC(C)(C)C(=O)O)c1	47.3%	–	3.44%	120%	51%	inactive	inactive	–	–	–
CC(=O)NC[C@H]1CN(c2ccc(N3CCOCC3)c(F)c2)C(=O)O1	87.8%	–	94.8%	81.5%	105%	inactive	–	inactive	–	–
CC1(C)NC(=O)N(c2ccc([N+](=O)[O-])c(C(F)(F)F)c2)C1=O	106%	86.1%	91%	204%	105%	inactive	–	inactive	–	inactive
Cc1ccc(C(=O)c2cc(O)c(O)c([N+](=O)[O-])c2)cc1	93.6%	82.4%	92.8%	52.4%	73.3%	inactive	–	–	–	–
Nc1ccn([C@@H]2O[C@H](CO)[C@@H](O)C2O)c(=O)n1 (stereo not given in full)	137%	71%	107%	225%	92.2%	inactive	–	inactive	inactive	inactive
Cc1cc(=O)oc2cc(O)ccc12	101%	107%	105%	183%	104%	inactive	–	–	–	inactive
CC(C)Oc1ccc2c(=O)c(-c3ccccc3)coc2c1	89.9%	60%	54.5%	181%	102%	10.5 µM (active)	10 µM (active) and 11.8 µM (active)	–	–	–
Cn1c(NCCN(CCO)CCCc2ccc([N+](=O)[O-])cc2)cc(=O)n(C)c1=O	76.1%	7.33%	9.64%	108%	67.6%	inactive	–	20.9 µM (active)	18.7 µM (active)	–
C[C@@H](N)C1CCC(C(=O)Nc2ccncc2)CC1 (stereo not given in full)	91.5%	–	72.6%	84.4%	79.9%	inactive	–	18.7 µM (active)	inactive	–
O=C(NOCC1CC1)c1ccc(F)c(F)c1Nc1ccc(I)cc1Cl	91.6%	56.1%	63.7%	6.36%	7.67%	inactive	–	20.9 µM (active)	20.9 µM (active)	–
Nc1cccc2c1CN(C1CCC(=O)NC1=O)C2=O (stereo not given)	107% [at 57.5 µM]	127% [at 57.5 µM]	108% [at 57.5 µM]	178% [at 92.2 µM]	101% [at 92.2 µM]	inactive	–	inactive	–	–
COc1ccc(C2(C#N)CCC(C(=O)O)CC2)cc1OC1CCCC1 (stereo not given)	–	–	101%	129%	87.2%	inactive	–	inactive	inactive	–
